High-throughput results deposited in PubChem by National Center for Advancing Translational Sciences (NCATS).
HP1b binding inh: HP1-beta chromodomain-methylated histone interaction inhibition. AlphaScreen HP1-beta / biotin-H3K9me3 peptide binding. 0.56% of 390,000 active. Potency, µM (series often up to 114 µM), for inactives: at the highest dose activity change, negative = inhibition, most hits filed as inhibitors. P83916; further: nearly all actives have a fitted effect of over 70% in size
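AlphaScreen: HP1-beta (50 nM) preformed 30 min with biotin-H3(1-18)K9me3 peptide (50 nM) in PBS pH 7.4, 0.01% Tween-20. Compound added for 30 min at RT, then streptavidin donor/nickel chelate acceptor beads (10 ug/mL) for 30 min.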
G9a inh: inhibitors of human histone lysine methyltransferase G9a | 8.8% of 350,000 active | Potency, µM (titrated, usually from 102 µM), inactives show top-dose activity, negative = inhibition, usual class: inhibitors | G9a H3K9 monomethylation, AlphaScreen, 2 h | AID 504332; further: on the % scale 0 is the no-effect control and ±100 the full control effect; nearly all actives have a fitted effect of over 75% in size
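Using a bead-based AlphaScreen, monomethylated H3K9 product from 2 h room-temperature reactions (G9a 20 nM, peptide 500 nM, SAM 20 uM) was detected with 0.5 ug/mL rabbit anti-H3K9me1 antibody.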
Sfp inh: inhibitors of Bacillus subtilis Sfp phosphopantetheinyl transferase; AID 1490; 3.5% of 310,000 active; Q9F4F7; Potency, µM, for the others: largest response in the series, negative = inhibition, most hits filed as inhibitors; Biochemical Sfp PPTase activity, qHTS;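 further: the enzyme is Sfp with the accession as filed and its product quenches rhodamine fluorescence; 0% = enzyme reaction without inhibitor and -100% = no enzyme wells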
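Fluorescence-quenching assay: 15 nM Sfp-PPTase preincubated 15 min at room temperature with compound, then 5 uM rhodamine-CoA and 12.5 uM BHQ-2-labelled YbbR peptide added. Fluorescence (ex 525/em 598 nm) read at start and after 30 min; difference gives rate.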
L3MBTL1 inh: L3MBTL1 (human) inhibition; AlphaScreen L3MBTL1–H3K9me1 peptide binding; Potency, µM (highest dose often 57.1 µM), for inactives: top-dose activity, negative = inhibition, actives largely listed as inhibitors; 0.66% of 230,000 active; Q9Y468; further: on the % scale 0 is the no-effect control and ±100 the full control effect; nearly all actives have a fitted effect of over 60% in size
Target sequence (Q9Y468 whole entry, looked up): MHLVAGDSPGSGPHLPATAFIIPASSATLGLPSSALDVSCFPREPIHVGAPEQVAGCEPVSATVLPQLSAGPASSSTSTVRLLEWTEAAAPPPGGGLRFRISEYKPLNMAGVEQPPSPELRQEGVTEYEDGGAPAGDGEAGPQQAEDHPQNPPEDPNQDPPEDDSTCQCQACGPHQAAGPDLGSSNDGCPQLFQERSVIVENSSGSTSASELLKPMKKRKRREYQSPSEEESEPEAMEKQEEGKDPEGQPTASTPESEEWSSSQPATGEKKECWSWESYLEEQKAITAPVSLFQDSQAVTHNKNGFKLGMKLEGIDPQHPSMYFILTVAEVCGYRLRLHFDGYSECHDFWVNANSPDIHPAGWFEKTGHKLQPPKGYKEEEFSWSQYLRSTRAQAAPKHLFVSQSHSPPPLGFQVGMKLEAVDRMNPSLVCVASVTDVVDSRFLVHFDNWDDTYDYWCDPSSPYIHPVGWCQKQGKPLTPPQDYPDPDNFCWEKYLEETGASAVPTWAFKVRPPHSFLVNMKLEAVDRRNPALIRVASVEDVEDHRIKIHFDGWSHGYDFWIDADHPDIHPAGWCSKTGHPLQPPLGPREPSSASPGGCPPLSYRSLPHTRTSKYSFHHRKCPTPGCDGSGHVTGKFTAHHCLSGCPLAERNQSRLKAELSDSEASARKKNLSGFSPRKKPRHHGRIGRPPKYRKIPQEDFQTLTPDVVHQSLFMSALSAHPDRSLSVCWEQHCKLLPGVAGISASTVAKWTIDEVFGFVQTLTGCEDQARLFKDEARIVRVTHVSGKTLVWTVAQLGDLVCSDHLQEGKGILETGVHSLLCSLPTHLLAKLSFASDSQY
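Read-out is AlphaScreen signal from streptavidin donor and nickel chelate acceptor beads (10 ug/mL final each) bridging L3MBTL1 (50 nM) and biotinylated K9-monomethylated H3(1-15) peptide (75 nM), after 30 min compound exposure at room temperature.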
JMJD2A Tudor inh: blocks the human JMJD2A Tudor domain | AID 504339 | Potency, µM (highest dose often 114 µM), inactives show at the highest dose activity change, negative = inhibition, hits mostly inhibitors | AlphaScreen JMJD2A-Tudor / H3K4me3 peptide binding | 4.4% of 390,000 active | O75164; further: on the % scale 0 is the no-effect control and ±100 the full control effect; nearly all actives have a fitted effect of over 50% in size
BAZ2B inh: BAZ2B (human) inhibition; Q9UIF8; AlphaScreen BAZ2B-H3K14Ac peptide displacement; Potency, µM (doses to about 114 µM), for inactives: top-dose activity change, negative = inhibition, usual class: inhibitors; 4.4% of 360,000 active; AID 504333; further: on the % scale 0 is the no-effect control and ±100 the full control effect; nearly all actives have a fitted effect of over 60% in size
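Compounds, titrated to a top concentration of 110 uM, were incubated 30 min at room temperature with preformed BAZ2B/acetyl-K14 H3 peptide complex (50 nM each). Proximity signal was measured by AlphaScreen after 20 min with beads.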
* hit, by the source's call; ? = inconclusive; nt = not tested or not shown; [ ] = remark or other dose. Most compounds without a hit are left out; they make up all but 12% or so of the library. The call rests on the fitted dose curve; in most records, active means well fitted curve in the direction sought with a large enough effect; inconclusive means small, poorly fitted or top-dose-only effect, or another doubt; inactive means no such curve, though single readings can be large; an effect the other way counts as inactive or inconclusive. Potency means the concentration at half of the fitted maximal effect.

SMILES	HP1b binding inh	G9a inh	Sfp inh	L3MBTL1 inh	JMJD2A Tudor inh	BAZ2B inh
CCOC(=O)c1cc(-c2ccccc2)n(CCC(=O)NC2CCCCC2)c1C	-8.9%	?	nt	nt	-1.3%	-26.4%
Cn1c(SCC(=O)N2CCCc3ccccc32)ncc(C(=O)Nc2ccc(Cl)cc2)c1=O	17.1%	13.6%[59 µM]	nt	nt	-15.6%	-2.3%
Fc1ccc(-c2nc3nc4ccccc4nc3n2Cc2ccco2)cc1	18.2%	-44.3%	17.8µM*	0.8%	-16.7%	-16.8%
COc1ccc(CCC(=O)NCC2CCCCC2)cc1OC	36.1%	-5.1%	7.6%	nt	-11.5%	4.7%
CCOc1ccc(NC(=O)CN(C)C(=O)Cn2cnc3c2c(=O)n(C)c(=O)n3C)cc1OCC	21.7%	50.1µM*	nt	-0.6%	1.4%	-4.0%
CCC1=NN(C(=O)c2ccc(Br)cc2)C(O)(c2ccccc2)C1 (stereo unspecified)	18.0%	18.4%	-4.9%	-29.4%	-31.9%	50.1µM*
C=CCNc1sc(C(=O)c2cccs2)c(N)c1C#N	18.6%	12.6µM*	5.5%	6.0%[11.4 µM]	-21.6%	-1.0%
COc1ccc(Cl)cc1NS(=O)(=O)c1ccc(S(=O)(=O)N2CCCC2)cc1	28.1%	8.91µM*	-3.4%	3.7%	-7.5%	-7.5%
CC(C)(O)c1[nH]c2cc(C(F)(F)F)ccc2c1C(C)(C)O	20.2%	23.7%	13.5%	8.6%	-25.7%	2.5%
CC(=O)Nc1sc2c(c1CN1CCN(c3ccccn3)CC1)CCCC2	-21.7%	31.6µM*	-4.2%	-15.7%	?	?
CC(=O)Nc1sc2c(c1CN1CCN(c3ccc(F)cc3)CC1)CCCC2	-36.0%	44.7µM*	2.6%	nt	?	50.1µM*
CC(C)OCCCN1C(=O)c2[nH]nc(-c3ccccc3O)c2C1c1ccccc1F (stereo unspecified)	29.2%	-6.0%[59 µM]	nt	nt	-31.6%	-22.1%
Cc1[nH]n(-c2cccc3ccccc23)c(=O)c1/C=N/c1sc2c(c1C#N)CCC2	-27.0%	?	79.4µM*	?	?	?
CCOc1ccc(C(=O)Nc2nnc(S(=O)(=O)Nc3ccccc3C)s2)cc1	12.1%	24.6%	23.6%	9.5%	-21.8%	-3.4%
CN(CC(=O)Nc1ccc(N2CCOCC2)cc1)C(=O)CC(c1ccccc1)c1ccccc1	2.9%	?	15.0%	nt	-26.3%	?
Cc1cc(C(=O)CSc2cccc[n+]2[O-])c(C)n1-c1ccc(OC(F)F)cc1	9.1%	2.4%[12.7 µM]	-16.2%	nt	-16.0%	?
CCOc1ccc(NC(=O)CN2CCN(CC(=O)Nc3ccc(N(C)C)cc3)CC2)cc1	20.9%	-17.4%	0.7%	nt	1.4%	-14.1%
Cc1occc1C(=O)N1CCC2(CCCN(Cc3ccc(F)c(F)c3)C2)C1 (stereo unspecified)	-9.6%	13.6%	2.8%	nt	-27.9%	-25.8%
O=C(CN1C(=O)NC(Cc2ccccc2)C1=O)Nc1ccccc1F (stereo unspecified)	58.9%	19.4%[12.7 µM]	nt	3.9%	-4.1%	1.7%
COc1ccc(NC(=O)N2CCc3nc(COc4ccccc4)c4c(c3C2)CO[C@@H](C)C4)cc1	nt	nt	-0.5%	nt	nt	nt
COc1ccc2[nH]c3c(c2c1)CCN1C(=O)C(CC(=O)NCC24CC5CC(CC(C5)C2)C4)C[C@H](C(=O)N2CCOCC2)[C@@]31CCC1CCCC1 (stereo partly specified)	-5.6%	nt	nt	-0.6%	39.8µM*	nt
COC(=O)Cn1c(CN2CCc3ccccc3C2)nc2c1c(=O)n(C)c(=O)n2C	54.7%	50.1µM*	8.6%	2.7%	-14.6%	12.4%
CCOc1ccc(C(=O)CCC(=O)Nc2cccc(S(=O)(=O)N3CCCCC3)c2)cc1	7.5%	10.8%[59 µM]	nt	2.9%	-16.7%	1.8%
CCc1ccc(NC(=O)C2=CC=CN3CCS(=O)(=O)N=C23)cc1	23.4%	14.3%[12.7 µM]	nt	1.7%	-9.4%	-3.6%
